Screens deposited in PubChem BioAssay by National Center for Advancing Translational Sciences (NCATS).
KCNH2 3.1 block: qHTS for Inhibitors of KCHN2 3.1: Mutant qHTS | activity change, % (tested at about 1.8 µM) | AID 720553, 2013 | actives 0.95% (n = 340,000) | U2OS KCNH2 3.1, thallium flux FluxOr; hits give low values;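 active means maximum activity change below -70%; inconclusive means maximum activity change from -70% to -50%; inactive means maximum activity change above -50%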;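 further: thallium influx rate constant from kinetic fluorescence after stimulation buffer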
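U2OS cells transduced with KCNH2 3.1 mutant virus (1.77 x 10^8 /mL, 4 h), plated overnight at 37 C, loaded 45 min with FluxOr dye plus Red40 quencher. Thallium flux rate constant from kinetic reads after stimulation buffer, normalised to controls.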
MCF10A rerep: A quantitative high throughput screen for small molecules that induce DNA re-replication in MCF 10a normal breast cells | Potency, µM (titrated, usually from 46.1 µM), usual class: activators | MCF 10A DNA re-replication, Hoechst nuclear intensity, 48 h | AID 624296, 2012 | actives 2.9% (n = 350,000); further: nearly all actives have a fitted effect of over 50% in size
KCNH2 WT inh: qHTS for Inhibitors of KCHN2 3.1: Wildtype qHTS; Voltage-gated inwardly rectifying potassium channel KCNH2 (Homo sapiens), Q12809; U2OS, BacMam KCNH2, thallium flux FluxOr; hits give low values; activity change, % at 1.84 µM; actives 0.37% (n = 340,000); AID 720551, 2013;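 active means maximum activity change below -70%; inconclusive means maximum activity change between -70% and -50%; inactive means maximum activity change above -50%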
Target sequence (Q12809 whole entry, looked up): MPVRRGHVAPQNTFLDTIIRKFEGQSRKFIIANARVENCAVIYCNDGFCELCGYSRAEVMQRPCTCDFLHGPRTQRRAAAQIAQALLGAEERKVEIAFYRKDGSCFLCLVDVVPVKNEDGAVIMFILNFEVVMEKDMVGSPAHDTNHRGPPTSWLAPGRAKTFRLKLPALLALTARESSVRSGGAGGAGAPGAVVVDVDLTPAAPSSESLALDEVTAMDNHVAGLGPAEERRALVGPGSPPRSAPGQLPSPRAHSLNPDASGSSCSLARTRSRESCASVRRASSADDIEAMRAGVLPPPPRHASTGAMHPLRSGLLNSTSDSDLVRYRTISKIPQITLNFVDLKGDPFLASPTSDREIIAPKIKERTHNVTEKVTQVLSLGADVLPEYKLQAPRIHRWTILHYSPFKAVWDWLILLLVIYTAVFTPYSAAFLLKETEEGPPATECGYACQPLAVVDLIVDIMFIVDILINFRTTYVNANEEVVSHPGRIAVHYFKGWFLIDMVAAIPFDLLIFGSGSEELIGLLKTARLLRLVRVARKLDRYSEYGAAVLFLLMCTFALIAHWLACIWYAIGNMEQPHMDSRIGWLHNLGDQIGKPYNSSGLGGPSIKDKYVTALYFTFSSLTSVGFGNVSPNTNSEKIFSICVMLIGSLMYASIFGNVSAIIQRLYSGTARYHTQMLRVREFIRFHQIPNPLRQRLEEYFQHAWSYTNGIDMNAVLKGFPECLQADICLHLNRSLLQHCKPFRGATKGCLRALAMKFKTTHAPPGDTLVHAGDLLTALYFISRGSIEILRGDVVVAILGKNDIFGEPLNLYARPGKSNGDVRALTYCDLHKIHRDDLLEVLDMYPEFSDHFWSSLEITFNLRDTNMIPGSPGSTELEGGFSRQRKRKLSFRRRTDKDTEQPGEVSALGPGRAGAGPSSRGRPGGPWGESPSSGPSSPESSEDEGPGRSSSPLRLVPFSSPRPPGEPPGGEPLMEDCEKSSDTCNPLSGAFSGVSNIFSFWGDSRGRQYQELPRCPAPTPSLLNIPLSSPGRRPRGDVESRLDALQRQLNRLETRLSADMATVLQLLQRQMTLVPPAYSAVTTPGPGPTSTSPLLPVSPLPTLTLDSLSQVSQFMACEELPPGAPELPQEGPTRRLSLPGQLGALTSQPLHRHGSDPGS
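U2OS cells were transduced with wild-type KCNH2 virus (2.03 x 10^8 / mL) for 4 h at room temperature, then cultured overnight at 37 C. Thallium flux was read with FluxOr dye. Rate constants were normalized to DMSO controls.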
KB-3-1 cytotox: qHTS assay for MDR1-selective chemotherapeutics: Primary screen using the parental adenocarcinoma cell KB-3-1 | KB-3-1 viability, CellTiter-Glo ATP luminescence, 72 h | Potency, µM (titrated, usually from 46.1 µM), actives largely listed as cytotoxic | actives 1.4% (n = 400,000) | AID 1347075, 2019; further: nearly all actives have a fitted effect of over 60% in size
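Cytotoxicity in the drug-sensitive parental line KB-3-1 was scored as loss of CellTiter-Glo luminescence following 72 h incubation with compound. Values come from curve fitting of normalized concentration-response data.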
KB-V1 cytotox: qHTS assay for MDR1-selective chemotherapeutics: Primary screen using the drug-selected MDR subline cells KB-V1. KB-V1 MDR cells viability, CellTiter-Glo, 72 h. Potency, µM (doses to about 46.1 µM), hits mostly cytotoxic. actives 3.4% (n = 400,000); further: nearly all actives have a fitted effect of over 60% in size
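In this primary screen, KB-V1 cells overexpressing P-gp are incubated with library compounds (lowest to highest concentration) for 72 h at 37 degrees C before a luminescent ATP viability read.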
SW480 rerep: A quantitative high throughput screen for small molecules that induce DNA re-replication in SW480 colon adenocarcinoma cells; Potency, µM (titrated, usually from 46.1 µM), actives largely listed as activators; SW480 DNA re-replication, Hoechst DNA content imaging, 48 h; actives 1.8% (n = 340,000); AID 624297, 2012; further: nearly all actives have a fitted effect of over 55% in size
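Hoechst fluorescence of nuclei (405 nm excitation, 500-530 nm emission) measured by plate-scanning imager after 48 hr compound exposure at 37 C; re-replication scored as increased number of nuclei with elevated intensity.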
Numbers stand for hits; i = inactive; ? = inconclusive; nt = no result shown; ! = not active in a repeat. Sampled rows, rich in hits. Any-hit rate of the full collection: about 7.6%. Unless noted, the call rests on the fitted dose curve; in most records, active means well fitted curve in the direction sought with a large enough effect; inconclusive means small, poorly fitted or top-dose-only effect, or another doubt; inactive means no such curve, though single readings can be large; an effect the other way counts as inactive or inconclusive.

SMILES	KCNH2 3.1 block	MCF10A rerep	KCNH2 WT inh	KB-3-1 cytotox	KB-V1 cytotox	SW480 rerep
COc1ccc(/C=C/c2onc(C)c2S(=O)(=O)N2CCC(C(=O)N3CCC(C)CC3)CC2)cc1	i	?	i	21µM!	i	i
Cc1ccc(NC(=O)CN2C(=O)CSc3ccc(S(=O)(=O)N4CCCCC4)cc32)cc1	i	i	i	i	i	i
Cc1ccc(-n2nc3ccc(NC(=O)C(C)C)cc3n2)cc1	i	i	i	?	i	i
Cc1cc(=O)oc2cc(OCC(=O)NCCc3c[nH]c4ccc(F)cc34)ccc12	i	i	i	i	?	13µM
CC(C)[C@@H]1CC2=C(C(=O)OC(C)(C)O2)[C@H](CCc2ccccc2)O1	nt	nt	nt	i	i	nt
COc1ccc(S(=O)(=O)N2CCOCC2)cc1NC(=O)CN1CCCC1	i	i	i	i	i	i
CCN1CCN(CC(=O)Nc2ccc(Cl)c(S(=O)(=O)N(C)C)c2)CC1	i	i	i	i	i	i
O=C(C1=C[C@H](C2CC2)C[C@H](OCCCCO)O1)N1CCOCC1	i	i	-89	i	i	i
CC(C)(CO)NCC(O)Cn1cc(C=O)c2ccccc21 (stereo not given)	i	i	i	i	i	i
CCCCCCCNC1=CC(=O)CC(c2ccccc2)C1 (stereo not given)	?	18.4µM	i	7.31µM	?	?
CCCNC(=O)CN1CCN(S(=O)(=O)c2ccc(Br)s2)CC1	i	i	i	i	?	i
Cc1ccc(C(=O)N(CC(=O)NC2CCCC2)Cc2cccs2)s1	i	i	i	i	5.8µM	i
Cc1ccc(C(=O)NCC(=O)N(C)CC(=O)Nc2ccccc2Br)s1	i	i	i	i	20.6µM	i
CCOc1ccccc1NC(=O)CSc1nnc2c(CC)c(C)nc(N)n12	i	i	i	i	14.6µM	i
CCOC(=O)C/C(=N\Nc1ncnc2ccccc12)c1ccccc1	i	i	i	i	16.4µM	i
Cc1cccc(-c2c3c(=O)n(C)c(=O)n(C)c3cn2C2CCCCC2)c1	i	?	i	i	16.4µM	i
CCS(=O)(=O)N1CCc2cc(C(=O)NCc3ccccc3)ccc21	nt	nt	nt	i	i	nt
Cc1nc(-c2ccc(C)c(S(=O)(=O)N3CCC(C(=O)Nc4ccc(Cl)cc4)CC3)c2)no1	nt	nt	nt	?	i	nt
CCOC(=O)Cc1c(C)nc2c(-c3ccc(Cl)cc3)c(C)nn2c1C	i	23.1µM	i	i	?	?
NNC(=S)NCc1ccc2c(c1)OCO2	i	i	i	i	?	i
CCCCN(CC)S(=O)(=O)N1CCC(C(=O)NCc2ccc(F)cc2)CC1	i	i	i	i	16µM	i
COc1ccc(OC)c(NS(=O)(=O)c2ccc(N3CCCC3=O)cc2)c1	i	?	i	0.82µM	2.06µM	0.82µM
COc1ccc(CNCc2ccco2)cc1OCc1ccccc1	i	i	i	i	i	i
CCn1ccnc1CNC(=O)c1ccc(OC2CCN(C(=O)COC)CC2)cc1	i	i	i	i	?	i
Cc1cccc(Nc2nc(N)nc(CCl)n2)c1	i	?	i	?	i	?
SMILES	KCNH2 3.1 block	MCF10A rerep	KCNH2 WT inh	KB-3-1 cytotox	KB-V1 cytotox	SW480 rerep
CCOC(=O)Cc1nnc2c(Nc3ccc(Cl)cc3)nc3nonc3n12	i	13µM	i	?	?	i
O=C(NCC(=O)N1CCC2(CC1)NCCc1[nH]cnc12)c1ccccc1F	i	i	i	i	i	i
O=C(Nc1ccc(S(=O)(=O)N2CCCC2)cc1)c1ccc([N+](=O)[O-])o1	i	1.8µM	i	?	?	0.73µM
O=C(Nc1ccc(F)cc1F)c1ccc2c(c1)[nH]c(=O)n2Cc1ccc(F)cc1	i	5.8µM	i	i	i	i
Cc1ccc(S(=O)(=O)N2CCN(c3ccc(C(F)(F)F)cc3[N+](=O)[O-])CC2)cc1	i	i	i	?	?	i
OC(CNCc1ccco1)COc1ccccc1 (stereo not given)	i	i	i	i	0.0018µM	i
Nc1nc(NCC2CCCO2)nc(Nc2ccc(F)cc2)c1[N+](=O)[O-] (stereo not given)	i	?	i	i	i	i
Cc1occc1-c1nnc(SCC(=O)Nc2ccc(F)cc2)n1Cc1ccccc1	i	?	i	?	8.2µM	i
O=C1N(c2ccccc2C(F)(F)F)OC1(Cc1ccccc1)c1ccccc1 (stereo not given)	i	?	i	i	i	?
C=CC[n+]1c(/C=C2\C=Cc3cc(C)ccc3N2CC)ccc2ccccc21	i	i	nt	?	?	i
Cc1onc(-c2c(Cl)cccc2Cl)c1C(=O)N/N=C(\N)COc1ccc(Cl)cc1	i	?	i	4.1µM	i	i
O=C(COC(=O)c1cc([N+](=O)[O-])ccc1NCCO)NCc1cccs1	i	0.65µM	i	i	i	i
CN1CCN(c2ccc(NC(=O)c3ccccc3Br)cc2)CC1	i	i	i	i	i	i
CC(C)(C)c1ccc(N=C2SCC(=O)N2Cc2cccs2)cc1	i	23µM	i	i	?	?
CCOCCc1nn2c(=O)cc(COC(=O)c3ccccc3OC)nc2s1	nt	nt	nt	i	i	nt
COc1cccc(Oc2nc3ncn(Cc4ccccc4)c3c(=O)n2C)c1	i	i	i	i	i	i
O=C(NC1CCCCCCC1)c1ccc(Br)o1	-199	i	i	i	i	i
CCn1cc(S(=O)(=O)c2ccc(OC)cc2)c(=O)c2cc(OC)ccc21	i	i	i	i	i	i
CC(C)C(=O)Nc1ccc2nn(-c3ccc(F)cc3)nc2c1	i	?	i	i	i	i
c1ccc(-c2nc(-c3ccccn3)no2)cc1	i	?	i	9.2µM	16µM	i
Cc1ccc(N(c2ncnc(N)c2[N+](=O)[O-])C2CCCCC2)cc1	-86	?	i	i	?	i
COc1ccc(C2Nc3ccccc3C(=O)N2Cc2ccco2)cc1COc1ccc([N+](=O)[O-])cc1 (stereo not given)	-80	i	i	i	i	i
